Shown are actives, neighbours in structure and some others; about 2.3% of the full set was active somewhere.
Abeta rescue = A-beta toxicity reversal in yeast. yeast expressing A-beta42, growth rescue, OD600, 48 h; response scale: 0% DMSO, 100% iron-clioquinol control. Potency, µM (doses to about 46.1 µM), hits mostly activators. 410,000 tested, 0.063% active; further: nearly all actives have a fitted effect of over 55% in size
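Growth rescue measured by 600 nm absorbance after 48 h yeast culture at 30 C with compound. Values normalized between DMSO and an equimolar ferric chloride plus clioquinol control.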
FUS suppressor = FUS proteinopathy suppression in yeast; S. cerevisiae FUS-expressing, growth rescue, OD600, 24 h; Potency, µM (doses to about 76.6 µM), most hits filed as activators; 390,000 tested, 0.24% active; further: nearly all actives have a fitted effect of over 55% in size
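Galactose (2%) drives FUS expression in yeast precultured in raffinose; seeding density OD 0.005. Test compounds incubated 24hr at 30C and 99% humidity before absorbance at 600 nm was measured.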
uPA generation = blocks generation of uPA at the cell surface; cell surface uPA generation assay, qHTS; Potency, µM (series often up to 38.3 µM), usual class: inhibitors; 330,000 tested, 0.31% active; active means well fitted inhibition curve with a large enough effect; inconclusive means small, poorly fitted or top-dose-only effect; inactive means no such curve, though single readings can be large or run the other way; tested in mouse RAW 264.7 cells; further: nearly all actives have a fitted effect of over 55% in size
TDP43 rescue = rescues yeast growth from TDP-43 toxicity; TDP-43 expressing yeast growth rescue, BacTiter-Glo, 24 h; Potency, µM (highest dose often 46.1 µM), hits mostly activators; 410,000 tested, 1.8% active; further: nearly all actives have a fitted effect of over 50% in size
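In this qHTS, compounds that restore growth of yeast expressing TDP-43 appear as activators. Cells (OD600=0.02, galactose medium, raffinose-pregrown) are incubated with compound 24 hr at 30 deg C and growth is quantified by BacTiter-Glo.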
aSyn yeast inh = alpha-synuclein toxicity inhibition in yeast; Potency, µM (series often up to 46.1 µM), actives largely listed as activators; Yeast expressing alpha-synuclein, growth rescue, BacTiter-Glo, 24 h; 370,000 tested, 0.14% active; further: nearly all actives have a fitted effect of over 65% in size
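Screening used galactose-induced yeast with toxic alpha-synuclein levels, exposed to compound for 24 hr at 30 deg C. Cell growth, read with BacTiter-Glo luminescence, gave the measured signal.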
Chronic BCR inh = chronic active BCR signaling inhibition. 340,000 tested, 0.05% active. Potency, µM (doses to about 46.1 µM), hits mostly inhibitors. ABC-DLBCL IkBa-CBG/CBR reporter, luminescence ratio, 4 h. AID 493014; active means well fitted inhibition curve with a large enough effect in the signal ratio, with a control signal flat, not every such curve was filed as active; inconclusive means small, poorly fitted or top-dose-only effect, or effect the other way, or a change in a side signal; the % refers to the signal ratio
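Doxycycline induced both beetle luciferases in TMD8 lymphoma cells; IKK-driven degradation limits the IkappaBalpha-fused green signal, while red luminescence normalises for cell number and nonspecific effects. Compounds tested up to 46 uM, 4 hrs.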
Large screens that a line does not name were inactive. Unless noted, the call rests on the fitted dose curve; in most records, active means well fitted curve in the direction sought with a large enough effect; inconclusive means small, poorly fitted or top-dose-only effect, or another doubt; inactive means no such curve, though single readings can be large; an effect the other way counts as inactive or inconclusive.

O=C(NNc1nc2ccc(F)cc2s1)c1cccc(F)c1	Abeta rescue inconclusive, TDP43 rescue 13µM, aSyn yeast inh inconclusive, Chronic BCR inh inconclusive
CCC(Sc1nc2cc(OC)c(OC)cc2c(=O)n1Cc1ccco1)C(=O)NCCOC (stereo unspecified)	Chronic BCR inh inconclusive (no result: aSyn yeast inh)
Cc1ccccc1OCCn1c(=O)oc2ccccc21	TDP43 rescue inconclusive
N#CC1=C(N)Oc2c(ccc3cccnc23)C1c1cccnc1 (stereo unspecified)	Chronic BCR inh inconclusive
O=C(Oc1ccc(Cl)c2cccnc12)c1ccco1	TDP43 rescue 31.6µM, Chronic BCR inh inconclusive
COc1ccc(-c2nc(CCl)cs2)cc1OC	none
O=c1ccsn1Cc1ccccc1	TDP43 rescue 10µM, Chronic BCR inh inconclusive (no result: FUS suppressor)
Nc1ccccc1SCc1csc(-c2ccc(Cl)cc2)n1	TDP43 rescue 13µM, Chronic BCR inh inconclusive
Cc1cc(C)cc(Cn2cc(CN3CC(N4CCSCC4)CS3(=O)=O)nn2)c1 (stereo unspecified)	none (no result: uPA generation, Chronic BCR inh)
Cc1cccc(COC[C@H](Cc2ccccc2)N2CCN(C(=O)c3cccc(Cl)c3)CCC2=O)c1	FUS suppressor inconclusive, TDP43 rescue 17.8µM, aSyn yeast inh inconclusive (no result: uPA generation, Chronic BCR inh)
Cc1ccc(S(=O)(=O)N2CCC(C(N)=O)CC2)cc1C(=O)NC1CCCCC1	none
CCOC(=O)c1sc2nc(CC(=O)OC)nc(NCc3ccco3)c2c1C	none (no result: FUS suppressor)
Fc1ccccc1C1CC(c2ccco2)=Nc2ccccc2S1 (stereo unspecified)	uPA generation inconclusive, TDP43 rescue 22.4µM, Chronic BCR inh inconclusive
COc1cc(NC(=O)c2ccc3c(c2)OCCO3)ccc1NC(=O)c1cccs1	TDP43 rescue 13µM
Cc1ccc(Nc2ncc(C(=O)N3CCN(c4cccc(Cl)c4)CC3)c3ccccc23)cc1Cl	FUS suppressor inconclusive, TDP43 rescue 16µM (no result: uPA generation, aSyn yeast inh, Chronic BCR inh)
O=C(Nc1nnc(SCc2ccc(F)cc2)s1)c1ccccn1	aSyn yeast inh 4.5µM, Chronic BCR inh inconclusive
CN(C(=O)c1cnc(N2CCN(c3ncccn3)CC2)c2ccccc12)c1ccc(Cl)cc1	Abeta rescue inconclusive, TDP43 rescue 10µM
COc1ccc(C(C(=O)NC2CCCC2)n2c(CSCCOc3ccccc3)nc3ccccc32)cc1 (stereo unspecified)	FUS suppressor 17.8µM (no result: uPA generation, Chronic BCR inh)
COc1ccc(N(CC(=O)Nc2cc(C)on2)S(=O)(=O)c2cc(C)ccc2C)cc1	FUS suppressor 32µM, TDP43 rescue inconclusive, Chronic BCR inh inconclusive (no result: uPA generation)
O=C(NCc1ccccc1)c1ccc2oc(=O)n(Cc3ccccc3)c2c1	TDP43 rescue 22.4µM (no result: uPA generation, aSyn yeast inh, Chronic BCR inh)
O=C(O)Cc1sc(Nc2ccccc2)nc1-c1cccs1	Chronic BCR inh inconclusive
COc1ccc(C2C(C(N)=O)=C(C)Nc3nc(-c4ccccc4Cl)nn32)cc1 (stereo unspecified)	none (no result: uPA generation, aSyn yeast inh, Chronic BCR inh)
CCOc1ccccc1/C=N/NC(=O)c1c(C)nc2ccc(Br)cn12	none
CCC[C@H]1NC(=O)[C@H](C)N(C)C(=O)C(C)(C)C(=O)C(C)NC(=O)[C@H](Cc2ccc(OC)cc2)N(C)C(=O)[C@H](C(C)C)N(C)C(=O)CNC(=O)[C@H](CC(C)C)N(C)C(=O)CNC(=O)[C@H]([C@@H](C)CC)OC(=O)[C@H]1C (stereo partly specified)	FUS suppressor inconclusive, TDP43 rescue 35.5µM, Chronic BCR inh inconclusive
NC(=S)N=Nc1ccc(O)cc1	TDP43 rescue 13µM (no result: FUS suppressor, Chronic BCR inh)
COc1ccc(NC(=O)CC2C(=O)N(c3ccccc3)C(=O)N2CCC2=CCCCC2)cc1 (stereo unspecified)	none (no result: uPA generation, aSyn yeast inh, Chronic BCR inh)
CCc1cccc2sc(N3CCN(C(=O)c4cc5ccccc5cc4OC)CC3)nc12	none (no result: uPA generation, aSyn yeast inh)
COc1ccc2c(c1)-c1nc(NC(=O)c3cccc(Br)c3)sc1CC2	none (no result: uPA generation, aSyn yeast inh, Chronic BCR inh)
O=C(NCc1ccc2c(c1)OCO2)c1ccc(COc2cccc(Cl)c2)o1	Abeta rescue inconclusive, TDP43 rescue 14µM, aSyn yeast inh inconclusive, Chronic BCR inh inconclusive
COc1cc(/C=C/c2onc(C)c2[N+](=O)[O-])cc(OC)c1OC	none (no result: Chronic BCR inh)
O=CN1Cc2ccccc2-c2ccccc2C1	TDP43 rescue 12.6µM
COc1ccc(-c2cc(C(=O)O)c(C)o2)cc1OC	TDP43 rescue 20µM, Chronic BCR inh inconclusive (no result: aSyn yeast inh)
CNc1oc(-c2ccc(Cl)cc2)nc1P(=O)(c1ccccc1)c1ccccc1	FUS suppressor inconclusive, TDP43 rescue 18µM
COCCCNc1cc(C)nc2ccccc12	none
CCOC(=O)[C@@H]1[C@H]2COc3ccccc3[C@H]2N2C(=O)N(c3ccc(Cl)cc3)C(=O)[C@]12C	FUS suppressor inconclusive, TDP43 rescue 35.5µM, Chronic BCR inh inconclusive
Cc1cccnc1Nc1nc(-c2ccc(O)c(O)c2)cs1	uPA generation inconclusive, Chronic BCR inh inconclusive

High-throughput results (PubChem)
